Dicer inh: human Dicer pre-microRNA cleavage inhibition. AID 1347074. cat-ELCCA pre-miR-21 Dicer processing, chemiluminescence; stronger effect = higher value. z-score at 25 µM. Q9UPY3. hit rate 6% among 47,000; in the data active = z-score above about 3, passing the limit was not always enough;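 note: plate controls were vehicle for no effect and no enzyme for full effect; higher signal means more uncleaved substrate so more Dicer inhibition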
Target sequence (Q9UPY3 whole entry, looked up): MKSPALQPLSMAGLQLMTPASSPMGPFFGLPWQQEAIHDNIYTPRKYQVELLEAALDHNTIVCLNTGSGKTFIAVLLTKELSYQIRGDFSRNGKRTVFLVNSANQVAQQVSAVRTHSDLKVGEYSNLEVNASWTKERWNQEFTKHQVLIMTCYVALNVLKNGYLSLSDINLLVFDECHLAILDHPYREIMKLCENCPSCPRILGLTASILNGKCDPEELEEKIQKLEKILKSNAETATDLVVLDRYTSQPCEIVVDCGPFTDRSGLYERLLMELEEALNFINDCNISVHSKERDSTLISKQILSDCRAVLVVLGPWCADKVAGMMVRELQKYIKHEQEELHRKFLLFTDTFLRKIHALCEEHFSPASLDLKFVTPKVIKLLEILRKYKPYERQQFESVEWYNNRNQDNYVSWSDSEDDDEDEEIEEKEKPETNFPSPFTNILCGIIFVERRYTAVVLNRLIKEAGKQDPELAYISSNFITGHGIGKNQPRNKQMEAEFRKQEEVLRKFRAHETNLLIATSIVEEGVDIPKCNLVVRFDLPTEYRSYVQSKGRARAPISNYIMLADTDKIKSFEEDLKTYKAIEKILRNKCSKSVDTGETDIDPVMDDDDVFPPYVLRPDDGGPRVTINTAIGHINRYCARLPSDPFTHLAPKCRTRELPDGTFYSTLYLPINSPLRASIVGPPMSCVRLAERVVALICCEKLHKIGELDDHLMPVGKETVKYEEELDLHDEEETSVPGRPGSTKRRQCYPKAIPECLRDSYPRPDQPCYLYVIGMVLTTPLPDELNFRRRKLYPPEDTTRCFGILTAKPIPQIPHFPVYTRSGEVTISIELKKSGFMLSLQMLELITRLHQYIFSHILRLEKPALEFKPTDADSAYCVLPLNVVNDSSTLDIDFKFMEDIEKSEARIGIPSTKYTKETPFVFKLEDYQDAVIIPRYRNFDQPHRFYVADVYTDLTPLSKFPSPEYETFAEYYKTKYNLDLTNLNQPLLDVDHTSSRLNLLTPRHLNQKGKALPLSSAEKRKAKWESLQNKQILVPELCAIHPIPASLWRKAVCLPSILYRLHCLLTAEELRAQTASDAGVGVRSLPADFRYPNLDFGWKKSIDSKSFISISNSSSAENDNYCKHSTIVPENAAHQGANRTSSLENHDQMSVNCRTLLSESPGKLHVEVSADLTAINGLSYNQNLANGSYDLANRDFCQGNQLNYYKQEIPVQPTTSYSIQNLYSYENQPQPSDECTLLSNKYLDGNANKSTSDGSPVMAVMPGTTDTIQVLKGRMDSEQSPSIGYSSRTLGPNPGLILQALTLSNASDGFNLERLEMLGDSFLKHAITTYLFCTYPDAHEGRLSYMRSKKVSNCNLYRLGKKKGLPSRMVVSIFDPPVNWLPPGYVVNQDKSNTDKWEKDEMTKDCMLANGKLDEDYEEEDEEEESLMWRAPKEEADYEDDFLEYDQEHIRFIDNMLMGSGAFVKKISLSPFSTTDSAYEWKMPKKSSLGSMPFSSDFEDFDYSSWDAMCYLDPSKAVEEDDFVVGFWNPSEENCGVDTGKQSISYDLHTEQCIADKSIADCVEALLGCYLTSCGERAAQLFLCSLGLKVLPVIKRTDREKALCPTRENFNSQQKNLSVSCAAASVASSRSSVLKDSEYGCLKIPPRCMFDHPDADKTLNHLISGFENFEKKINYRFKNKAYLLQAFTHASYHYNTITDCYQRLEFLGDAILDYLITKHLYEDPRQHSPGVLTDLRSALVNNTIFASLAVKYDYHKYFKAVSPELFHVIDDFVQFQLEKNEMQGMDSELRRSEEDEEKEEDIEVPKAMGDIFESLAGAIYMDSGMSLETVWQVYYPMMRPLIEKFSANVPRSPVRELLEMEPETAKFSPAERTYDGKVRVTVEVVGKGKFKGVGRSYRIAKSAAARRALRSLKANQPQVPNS
* marks the source's active call; other numbers are inactive results. The sample as a whole holds a higher share of hits than the screen did.

`CN1CCN(CCCCC(=O)O)CC1` gave Dicer inh 4*.
CCOC(=O)C1=C(C)NC2=C(C(=O)CC(c3ccccc3)C2)C1c1cc(C)sc1SC (stereo not drawn) was read as Dicer inh 0.21.
For Cc1ccc(Sc2ncccc2-n2c(C)ccc2C)cc1 the results were Dicer inh -1.2.
Screening CCOC(=O)c1nnn(-c2nonc2N)c1-c1cccc2ccccc12 returned Dicer inh 4*.
For O=C(Nc1ccc(Cl)cc1)N1CCC(C(c2ccccc2)c2ccccc2)CC1 the results were Dicer inh 0.75.
O=C(Nc1c(C(=O)c2ccc(Br)cc2)oc2ccccc12)c1ccco1 was read as Dicer inh -1.
For CCOC(=O)C12CCC(C(=O)OCC)(CC1=O)C(=O)C2 the results were Dicer inh -0.78.
`Cn1c(NCCCO)nc2c(c1=O)C1(CCCCC1)Cc1ccccc1-2` gave Dicer inh 0.39.
N#CC1=C2N=C(N)c3ccccc3N2C2=C(C(=O)CCC2)C1c1ccc(Cl)cc1 (stereo not drawn) was read as Dicer inh 2.
O=C(Nc1nccs1)C1COc2ccccc2O1 (stereo not drawn) was read as Dicer inh 0.33.
Cc1ccc2nc(SCc3nc(-c4cccs4)no3)[nH]c2c1 was read as Dicer inh -0.45.
`O=C(Nc1cccc(Cl)c1)N1CCc2ccccc2C1` gave Dicer inh 6*.
CCCCNC(=O)c1cc2cccc([N+](=O)[O-])c2[nH]1 was read as Dicer inh 1.1.
`O=c1oc2ccc(NS(=O)(=O)c3ccc(Cl)cc3)cc2s1` gave Dicer inh 9.8*.
O=S(=O)(Nc1nc(SCc2ccc(Cl)cc2)n[nH]1)c1ccc(F)cc1 was read as Dicer inh -0.14.
COc1ccc(C2Nc3ccccc3NC3=C2C(=O)CC(c2ccccc2)C3)cc1O (stereo not drawn) was read as Dicer inh 1.5.
For COc1ccc(N(C2C=CS(=O)(=O)C2)S(=O)(=O)c2ccc(Cl)cc2)cc1 (stereo not drawn) the results were Dicer inh -1.
CSc1nc(C)c2cc(C)oc2n1 was read as Dicer inh 4.3*.
For O=c1cc(CSc2ccc(Cl)cc2)[nH]c2[nH]n(-c3ccccc3)c(=O)c12 the results were Dicer inh 5.4*.
For CN(C)C=NC(=S)c1ccc(-c2cccs2)s1 the results were Dicer inh 0.35.
Screening COc1ccc(C2N=C(N)Nc3nc4ccccc4n32)c(OC)c1 (stereo not drawn) returned Dicer inh 0.18.
Screening COC(=O)c1cc(Cl)cc(Cl)c1-c1c(Cl)cc(Cl)cc1C(=O)OC returned Dicer inh -0.82.
`COc1ccc(OC)c(S(=O)(=O)N2CCN(C)CC2)c1` gave Dicer inh -1.2.
Screening O=C(O)c1ccc(-n2nnnc2SCC(=O)N2CCOCC2)cc1 returned Dicer inh 0.41.
Screening O=C(c1ccncc1)N1CCN(Cc2ccco2)CC1 returned Dicer inh 1.2.
COc1ccc2c(=O)c(-c3ccc(Cl)cc3)c(C(F)(F)F)oc2c1 was read as Dicer inh -0.51.
Screening CC(C)OC(=O)Nc1ccc(Cl)cc1 returned Dicer inh -0.57.
Screening CN(C)c1ccnc2sc3c(N(CCO)CCO)ncnc3c12 returned Dicer inh 3.3*.
CCc1nn2c(N)c(C#N)cnc2c1-c1ccccc1 was read as Dicer inh -1.6.
`O=C(NC(=O)N1CCCC1)C1CCN(c2cnc3ccccc3n2)CC1` gave Dicer inh 0.98.
`COc1cc(C2NC(=O)c3c(sc4c3CCN(C)C4)N2)cc(Br)c1OC` (stereo not drawn) gave Dicer inh -1.8.
For CCOC(=O)C(OC(=O)Nc1ccccc1)C(OC(=O)Nc1ccccc1)C(=O)OCC (stereo not drawn) the results were Dicer inh 1.9.
Screening Cc1cccc2c1N(C(=S)Nc1ccccc1Cl)CCC2 returned Dicer inh 1.6.
For CCOc1ccc(-c2cc(OC(=O)c3ccccc3F)c3c(C)oc(C)c3c(=O)c2)cc1 the results were Dicer inh 0.02.
`Cc1ccc(CN2C(=O)C(O)(CC(=O)c3ccncc3)c3cc(Cl)ccc32)cc1` (stereo not drawn) gave Dicer inh 5*.
For CC(=O)OCCNc1ccc2noc3c2c1C(=O)c1ccccc1-3 the results were Dicer inh 0.48.
`CCOC(=O)Oc1ccc2c(=O)c(-c3ccc(OC)c(OC)c3)c(C(F)(F)F)oc2c1` gave Dicer inh 1.7.
`Cc1[nH]nc(Nc2ccc(C(C)C)cc2)c1[N+](=O)[O-]` gave Dicer inh 0.47.
Screening O=c1cc(CSC(=S)N2CCSCC2)c2ccccc2[nH]1 returned Dicer inh -0.65.
FC(F)(F)C1CCN(c2ccc(-c3nc(-c4ccccc4)cs3)cn2)CC1 was read as Dicer inh -1.4.
For COc1cc(OC)cc(N2C(=O)C3CC=C(C)CC3C2=O)c1 (stereo not drawn) the results were Dicer inh -2.2.
Screening CCOC(=O)c1nnn(-c2nonc2N)c1-c1ccccc1Cl returned Dicer inh 1.3.
CC(C)OC(=O)c1c(NC(=O)c2nc3ncccn3n2)sc2c1CCCC2 was read as Dicer inh 0.78.
CS(=O)(=O)NCCc1ccc(S(N)(=O)=O)cc1 was read as Dicer inh 6.9*.
Clc1ccc2nc(NC3=NCN(Cc4ccccc4)CN3)oc2c1 was read as Dicer inh 1.2.
Cc1ccc(OC2=NS(=O)(=O)c3ccccc32)cc1 was read as Dicer inh 0.25.
O=C(O)c1cccc(S(=O)(=O)Nc2ccc3oc(=O)sc3c2)c1 was read as Dicer inh -0.91.
Screening Cc1ccc(S(=O)(=O)NCC(Sc2nnc3nc(C)cc(C)n23)c2ccccc2)cc1 (stereo not drawn) returned Dicer inh 3.5*.
For CC(C)Sc1c(Cl)cccc1NC(=O)Nc1cccc(C(F)(F)F)c1 the results were Dicer inh -0.85.
For COc1ccc(S(=O)(=O)NNc2c(Cl)cc(Cl)cc2Cl)cc1OC the results were Dicer inh 1.7.
`CN(CCOC(=O)c1ccco1)C(C)(C)C` gave Dicer inh 3.4*.
`CCN(c1cccc2ccccc12)S(=O)(=O)c1ccc(F)cc1` gave Dicer inh -0.71.
O=C1CC(c2ccc(Cl)cc2)c2cc3c(cc2N1)OCO3 (stereo not drawn) was read as Dicer inh 3.6*.
C=CCN1CCc2c(cc(O)c(O)c2Br)[C@@H](c2ccccc2)C1 was read as Dicer inh -3.7.
CC(C)(C)c1cc(CC(=O)O)c2c(c1)C(C)(C)CC2 was read as Dicer inh 0.03.
Screening CCCN1C(=O)C(O)(CC(=O)c2ccc(C)o2)c2cc(Br)ccc21 (stereo not drawn) returned Dicer inh -0.06.
For COc1cc(C2N=C(N)Nc3nc4ccccc4n32)ccc1O (stereo not drawn) the results were Dicer inh 5.9*.
Screening CCOC(=O)c1cnc(N2CCOCC2)nc1N returned Dicer inh -0.5.
For Nc1cccc(-c2nc3ccc(N)cc3[nH]2)c1 the results were Dicer inh -1.6.
O=C(CC1(O)C(=O)Nc2ccccc21)CC1(O)C(=O)Nc2ccccc21 (stereo not drawn) was read as Dicer inh -0.07.

High-throughput results (PubChem)
